14 compounds from PubChem BioAssay (NCATS) can be followed below.

What all share (experiment): qHTS profiling for inhibitors of Plasmodium falciparum proliferation (AID 504749); further: nearly all actives have a fitted effect of over 60% in size
Holding throughout (settings): P. falciparum in erythrocytes, SYBR Green DNA, 72 h; series mostly up to 28.7 µM
For orientation: Quantitative high-throughput screening tests each substance at several concentrations.

One experiment deals with CP194. In outline: (§1)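 Readout was DNA-dye fluorescence from lysed cultures, ex 485/em 535 nm. Parasitized red cells had grown 72 h with compound; data scaled between 0.29 uM artemisinin and DMSO wells and corrected using vehicle-only plates.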
A further experiment deals with CP201. The method in brief: as §1
Another experiment has as its system CP203. In outline: as §1
A further experiment has as its system CP211. In outline:
as §1

Another experiment concerns CP215. In outline:
as §1

The next experiment concerns CP217. The method in brief:
as §1

Another experiment relates to CP237. The method in brief:
as §1

Another experiment has as its system CP238. In outline:
as §1

Another experiment relates to CP250. The method in brief:
as §1

The test system of the next experiment is CP252. In outline: as §1
Another experiment relates to CP256. The method in brief: as §1
The subject of the next experiment is CP260. The method in brief: as §1
A further experiment deals with CP262. In outline:
as §1

The subject of a further experiment is CP265. The method in brief:
as §1

In another experiment the test system is CP266. The method in brief: as §1
For another experiment, the system named is CP268. The method in brief: as §1
A further experiment deals with CP269. In outline:
as §1

The next experiment deals with CP286. In outline:
as §1

Another experiment concerns CP291. In outline: as §1
The next experiment concerns CP247. The method in brief: as §1

Molecules are shown by their SMILES. Results filed as inconclusive are left out. Activity calls are given as the source filed them. The call rests on the fitted dose curve; in most records, active means well fitted inhibition curve with a large enough effect; inconclusive means small, poorly fitted or top-dose-only effect; inactive means flat fitted curve, though single readings scatter.
Potency means the concentration at half of the fitted maximal effect.

As to `CC(C)CCCCCCc1ccc(O)cc1`, the Potency result with CP194, in the experiment on CP201, in the experiment on CP203, in the experiment on CP211, with CP215 and in the experiment with CP217 was “inactive” throughout. In addition, the Potency entry with CP237, in the experiment with CP238, with CP250, with CP252, in the experiment on CP256 and in the experiment on CP260 was “inactive” each time. Besides, the Potency entry in the experiment with CP262, with CP265, in the experiment with CP266, in the experiment with CP268, in the experiment with CP269 and with CP286 was “inactive” throughout. In addition, the Potency entry in the experiment with CP291 was “inactive”.

Turning to `Cc1ncc(COP(=O)(O)O)c(CN)c1O`, the Potency entry in the experiment on CP194, in the experiment on CP201, in the experiment on CP203, with CP211, in the experiment on CP215 and in the experiment with CP217 was “inactive” throughout. The Potency entry in the experiment on CP237, with CP238, in the experiment with CP250, in the experiment on CP252, in the experiment on CP256 and in the experiment with CP260 was “inactive” throughout. The Potency entry in the experiment with CP262, in the experiment on CP265, in the experiment with CP266, in the experiment with CP268, with CP269 and with CP286 was “inactive” in each case. In the experiment on CP291, the Potency result is “inactive”.

In the case of `CCCCC[C@H](O)/C=C/[C@H]1[C@H](O)CC(=O)[C@@H]1C/C=C\CCCC(=O)O`, the Potency entry in the experiment on CP194, in the experiment on CP201, with CP203, with CP211, in the experiment with CP215 and with CP217 was “inactive” throughout. Also, the Potency entry in the experiment on CP237, in the experiment with CP238, in the experiment on CP247, in the experiment on CP250, in the experiment on CP252 and in the experiment on CP256 was “inactive” each time. Besides, the Potency entry in the experiment with CP262, in the experiment on CP265, in the experiment with CP266, in the experiment on CP268, in the experiment with CP269 and in the experiment with CP286 was “inactive” in each case. In the experiment on CP291, the Potency result was “inactive”.

Regarding `CCCCC(CC)CCC(CC(C)C)OS(=O)(=O)O` (stereo not drawn), the Potency entry with CP194, in the experiment with CP201, in the experiment with CP203, in the experiment on CP211, with CP215 and in the experiment with CP217 was “inactive” in each case. The Potency entry with CP237, in the experiment with CP238, in the experiment on CP247, with CP250, with CP252 and in the experiment with CP256 was “inactive” each time. In addition, the Potency entry in the experiment on CP262, with CP265, with CP266, in the experiment with CP268, in the experiment with CP269 and in the experiment on CP286 was “inactive” in each case. In the experiment with CP291, the Potency result was “inactive”.

`Cc1cc2nc3c(=O)[nH]c(=O)nc-3n(C[C@H](O)[C@H](O)[C@H](O)COP(=O)(O)OP(=O)(O)OC[C@H]3O[C@@H](n4cnc5c(N)ncnc54)[C@H](O)[C@@H]3O)c2cc1C`: the Potency entry with CP194, with CP201, in the experiment with CP203, in the experiment on CP211, in the experiment with CP215 and in the experiment with CP217 was “inactive” each time. Also, the Potency entry in the experiment on CP237, in the experiment with CP238, in the experiment on CP250, in the experiment on CP252, in the experiment with CP256 and in the experiment on CP260 was “inactive” each time. The Potency result with CP262, with CP265, in the experiment with CP266, in the experiment on CP268, in the experiment on CP269 and with CP286 was “inactive” throughout. The Potency entry in the experiment on CP291 was “inactive”.

`CCOC(=O)Cc1ccc(-c2ccccc2)cc1`: the Potency result in the experiment on CP194, with CP201, in the experiment with CP203, in the experiment with CP211, in the experiment on CP215 and in the experiment on CP217 was “inactive” throughout. Further, the Potency result in the experiment with CP237, with CP238, with CP247, in the experiment on CP250, with CP260 and in the experiment on CP262 was “inactive” throughout. The Potency result in the experiment on CP266, in the experiment on CP268, in the experiment with CP269, in the experiment with CP286 and with CP291 was “inactive” throughout. Moreover, in the experiment on CP265, the Potency was 0.6 nM (active).

In the case of `CCOC(=S)SSC(=S)OCC`, the Potency result with CP194, with CP201, in the experiment on CP203, with CP211, in the experiment with CP215 and with CP217 was “inactive” throughout. The Potency entry in the experiment on CP237, in the experiment with CP238, in the experiment with CP250, with CP252, in the experiment with CP256 and in the experiment on CP260 was “inactive” throughout. In addition, the Potency result in the experiment with CP262, in the experiment on CP265, in the experiment with CP266, with CP268, in the experiment on CP269 and in the experiment on CP286 was “inactive” each time. For the same compound, in the experiment on CP291, the Potency entry was “inactive”.

On to `Cc1ncc(C[n+]2csc(CCOP(=O)(O)O)c2C)c(N)n1`, for which the Potency entry in the experiment on CP194, in the experiment with CP201, with CP203, with CP211, in the experiment on CP215 and with CP217 was “inactive” in each case. Also, the Potency entry in the experiment on CP237, with CP238, in the experiment with CP247, with CP252, with CP256 and in the experiment on CP260 was “inactive” each time. The Potency entry with CP262, in the experiment with CP265, with CP266, in the experiment on CP268, in the experiment on CP269 and in the experiment with CP286 was “inactive” throughout. For the same compound, the Potency result with CP291 was “inactive”.

Take `CC(C)(C)CC(C)(C)c1ccc(OCCO)cc1`: the Potency entry in the experiment with CP194, with CP201, in the experiment with CP203, with CP211, in the experiment with CP215 and in the experiment on CP217 was “inactive” throughout. The Potency result in the experiment with CP237, in the experiment with CP238, in the experiment on CP247, in the experiment on CP250, in the experiment with CP252 and in the experiment on CP260 was “inactive” throughout. Also, the Potency result in the experiment on CP262, in the experiment with CP265, in the experiment with CP266, in the experiment on CP268, in the experiment with CP269 and in the experiment with CP286 was “inactive” throughout. The Potency result in the experiment with CP291 was “inactive”.

For the compound `OCC(O)CO`, the Potency result with CP194, with CP201, in the experiment with CP203, with CP211, in the experiment with CP215 and in the experiment with CP217 was “inactive” each time. The Potency result in the experiment on CP237, in the experiment on CP238, with CP247, in the experiment on CP250, in the experiment with CP252 and in the experiment with CP256 was “inactive” in each case. Further, the Potency result in the experiment with CP260, in the experiment with CP265, in the experiment on CP266, in the experiment with CP268, with CP269 and in the experiment with CP286 was “inactive” each time. In the experiment with CP291, the Potency result was “inactive”.

For `C[Si](C)(C)O[Si](C)(C)C`, the Potency entry in the experiment with CP194, in the experiment with CP201, in the experiment on CP203, in the experiment with CP211, in the experiment with CP215 and in the experiment with CP217 was “inactive” throughout. For the same compound, the Potency result with CP237, in the experiment on CP238, with CP247, with CP250, in the experiment on CP252 and with CP256 was “inactive” each time. In addition, the Potency entry in the experiment with CP260, in the experiment on CP265, with CP268, in the experiment with CP269, in the experiment with CP286 and with CP291 was “inactive” throughout.

For the compound `O=C1N=C2SCCN2C(=O)C1Cc1ccc(Cl)cc1` (stereo not drawn), the Potency result in the experiment on CP194, in the experiment with CP201, in the experiment on CP203, in the experiment on CP211, in the experiment with CP215 and in the experiment with CP217 was “inactive” each time. For the same compound, the Potency result in the experiment on CP237, in the experiment on CP238, in the experiment with CP247, in the experiment on CP250, with CP252 and with CP256 was “inactive” each time. Also, the Potency entry in the experiment with CP262, in the experiment on CP265, in the experiment with CP266, with CP268, in the experiment on CP269 and with CP286 was “inactive” throughout. Also, the Potency result with CP291 was “inactive”.

For `CC12CCC(C[N+](C)(CCC[N+](C)(C)C)C1)C2(C)C` (stereo not drawn), the Potency entry in the experiment on CP194, in the experiment with CP201, with CP203, with CP211, in the experiment on CP215 and in the experiment on CP217 was “inactive” each time. The Potency entry in the experiment with CP237, in the experiment on CP238, in the experiment with CP247, in the experiment on CP250, in the experiment on CP252 and in the experiment with CP256 was “inactive” each time. Also, the Potency entry with CP260, in the experiment on CP265, in the experiment on CP266, with CP268, in the experiment on CP269 and with CP286 was “inactive” throughout. In addition, the Potency result in the experiment with CP291 was “inactive”.

For `CCCCCCCCCCCC(=O)N(CCO)CCO`, the Potency entry in the experiment with CP194, in the experiment with CP201, in the experiment on CP203, with CP211, in the experiment with CP215 and in the experiment with CP217 was “inactive” throughout. The Potency result with CP237, in the experiment on CP238, in the experiment on CP247, with CP250, in the experiment on CP252 and in the experiment with CP256 was “inactive” in each case. Also, the Potency entry in the experiment with CP260, in the experiment with CP265, with CP266, with CP269, in the experiment on CP286 and in the experiment on CP291 was “inactive” each time.
